Consider 5 compounds from PubChem BioAssay.

Assay [1] in a line: small molecules captured by biotinylated probe aFSTL3 – biochemical, small-molecule microarray, fluorescence 635/667, stem cell growth factor project, primary screen (AID 1064).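 Note: measures binding of the biotinylated anti-FSTL3 antibody to printed compounds.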 To be noted: higher = more signal.
Assay [2] in a line: binders from COS7 lysate, DM2A8 probe, primary screen, torsin A project, cell lysate, small-molecule microarray, fluorescence 635/667 (AID 1065). To be noted: higher = more signal, COS7 lysate expressing mutant human TOR1A.
Assay [3] in a line: small molecules captured by biotinylated probe aFGF2 – biochemical, small-molecule microarray, fluorescence 635/667, stem cell growth factor project, primary screen (AID 1067).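 Note: measures binding of biotinylated aFGF2 protein to printed compounds on slides; z-score merges feature fluorescence and signal-to-noise across triplicate slides.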 To be noted: higher = more signal.
Assay [4] is described as follows: small molecules captured by biotinylated probe aFGF10 – biochemical, small-molecule microarray, fluorescence 635/667, stem cell growth factor project, primary screen (AID 1071).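 Note: score merges 667 nm spot intensity and signal to noise from triplicate slides.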 To be noted: higher = more signal.
The target in assay [5] is Neurogenic locus notch homolog protein 2 (Homo sapiens) (UniProt Q04721). The experiment in a line: small molecules binding Notch2 protein – biochemical, small-molecule microarray, 635 nm fluorescence, stem cell growth factors, primary screen (AID 1073). To be noted: higher = more signal.
Chain of Neurogenic locus notch homolog protein 2 (Homo sapiens) (Q04721 whole entry, looked up, canonical isoform): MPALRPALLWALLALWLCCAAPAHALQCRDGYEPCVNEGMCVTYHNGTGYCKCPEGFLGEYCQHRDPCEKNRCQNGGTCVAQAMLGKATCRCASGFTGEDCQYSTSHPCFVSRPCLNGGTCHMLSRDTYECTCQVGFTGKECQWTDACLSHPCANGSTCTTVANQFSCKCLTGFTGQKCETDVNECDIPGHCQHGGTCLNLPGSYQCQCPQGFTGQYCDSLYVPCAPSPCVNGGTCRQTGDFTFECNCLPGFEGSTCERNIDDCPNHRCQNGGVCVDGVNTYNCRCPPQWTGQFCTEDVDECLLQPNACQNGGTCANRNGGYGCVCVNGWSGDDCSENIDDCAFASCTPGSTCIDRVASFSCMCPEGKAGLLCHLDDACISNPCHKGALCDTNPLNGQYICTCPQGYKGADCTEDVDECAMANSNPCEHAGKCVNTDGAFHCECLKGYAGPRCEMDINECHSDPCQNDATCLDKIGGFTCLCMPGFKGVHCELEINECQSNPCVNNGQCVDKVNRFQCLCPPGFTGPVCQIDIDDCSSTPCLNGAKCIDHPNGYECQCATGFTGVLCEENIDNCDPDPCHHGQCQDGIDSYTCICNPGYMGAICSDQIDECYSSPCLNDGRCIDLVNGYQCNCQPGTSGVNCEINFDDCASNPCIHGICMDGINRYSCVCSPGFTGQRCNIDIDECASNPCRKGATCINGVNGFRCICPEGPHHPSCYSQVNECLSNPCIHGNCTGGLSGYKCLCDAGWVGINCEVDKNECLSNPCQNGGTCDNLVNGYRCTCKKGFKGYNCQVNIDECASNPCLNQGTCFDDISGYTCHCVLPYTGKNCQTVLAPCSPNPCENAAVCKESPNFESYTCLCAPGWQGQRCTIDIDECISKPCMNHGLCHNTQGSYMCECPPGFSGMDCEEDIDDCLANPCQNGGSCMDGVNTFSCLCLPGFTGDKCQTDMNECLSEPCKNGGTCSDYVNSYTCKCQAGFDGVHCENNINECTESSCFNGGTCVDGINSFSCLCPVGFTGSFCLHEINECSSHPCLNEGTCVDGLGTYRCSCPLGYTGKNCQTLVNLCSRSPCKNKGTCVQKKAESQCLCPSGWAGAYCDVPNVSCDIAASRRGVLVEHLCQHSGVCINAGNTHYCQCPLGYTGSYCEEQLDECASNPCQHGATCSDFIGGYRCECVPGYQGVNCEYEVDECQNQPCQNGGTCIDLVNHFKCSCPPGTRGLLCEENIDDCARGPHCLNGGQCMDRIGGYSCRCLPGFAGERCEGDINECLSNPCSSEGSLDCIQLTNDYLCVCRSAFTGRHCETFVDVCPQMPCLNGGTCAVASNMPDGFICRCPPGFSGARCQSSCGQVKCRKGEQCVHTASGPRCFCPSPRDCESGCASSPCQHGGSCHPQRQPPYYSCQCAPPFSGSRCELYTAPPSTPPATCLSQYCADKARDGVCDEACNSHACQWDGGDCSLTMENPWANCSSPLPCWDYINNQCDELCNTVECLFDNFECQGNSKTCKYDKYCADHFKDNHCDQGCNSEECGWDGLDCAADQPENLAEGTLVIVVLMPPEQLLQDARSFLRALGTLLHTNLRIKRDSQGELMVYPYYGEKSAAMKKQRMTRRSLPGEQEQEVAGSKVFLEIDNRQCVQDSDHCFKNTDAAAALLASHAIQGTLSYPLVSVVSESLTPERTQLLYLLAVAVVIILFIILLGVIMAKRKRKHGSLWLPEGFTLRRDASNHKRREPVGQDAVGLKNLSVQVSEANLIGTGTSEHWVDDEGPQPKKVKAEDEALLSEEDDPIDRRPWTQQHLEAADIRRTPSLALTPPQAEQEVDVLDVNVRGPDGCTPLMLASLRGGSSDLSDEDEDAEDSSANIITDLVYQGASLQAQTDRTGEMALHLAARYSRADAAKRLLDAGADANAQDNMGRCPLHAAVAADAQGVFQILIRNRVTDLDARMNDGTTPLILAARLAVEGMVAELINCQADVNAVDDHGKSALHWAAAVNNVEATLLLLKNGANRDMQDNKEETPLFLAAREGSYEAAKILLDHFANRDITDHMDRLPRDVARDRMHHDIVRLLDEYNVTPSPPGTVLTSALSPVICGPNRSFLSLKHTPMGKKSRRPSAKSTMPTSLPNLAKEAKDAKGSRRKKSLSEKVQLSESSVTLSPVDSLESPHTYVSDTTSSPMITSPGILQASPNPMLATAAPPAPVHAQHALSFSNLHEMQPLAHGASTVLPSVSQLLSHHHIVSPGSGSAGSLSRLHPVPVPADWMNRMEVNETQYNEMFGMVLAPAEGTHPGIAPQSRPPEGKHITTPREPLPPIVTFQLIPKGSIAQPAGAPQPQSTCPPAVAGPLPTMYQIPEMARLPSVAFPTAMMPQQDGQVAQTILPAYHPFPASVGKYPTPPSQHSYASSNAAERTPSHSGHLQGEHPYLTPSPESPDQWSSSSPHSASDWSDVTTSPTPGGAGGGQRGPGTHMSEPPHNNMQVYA
Assay [6] deals with Pro-neuregulin-1, membrane-bound isoform (Homo sapiens) (UniProt Q02297). The experiment in a line: small molecules binding neuregulin-1 protein – biochemical, small-molecule microarray, fluorescence 635/667, psychiatric disease protein project, primary screen (AID 1075).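 Note: score combines 667 nm spot fluorescence with signal to noise.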 To be noted: NRG1 binding, 635 nm fluorescence, higher = more signal.
Chain of Pro-neuregulin-1, membrane-bound isoform (Homo sapiens) (Q02297 whole entry, looked up, the tested form may be a part, canonical isoform): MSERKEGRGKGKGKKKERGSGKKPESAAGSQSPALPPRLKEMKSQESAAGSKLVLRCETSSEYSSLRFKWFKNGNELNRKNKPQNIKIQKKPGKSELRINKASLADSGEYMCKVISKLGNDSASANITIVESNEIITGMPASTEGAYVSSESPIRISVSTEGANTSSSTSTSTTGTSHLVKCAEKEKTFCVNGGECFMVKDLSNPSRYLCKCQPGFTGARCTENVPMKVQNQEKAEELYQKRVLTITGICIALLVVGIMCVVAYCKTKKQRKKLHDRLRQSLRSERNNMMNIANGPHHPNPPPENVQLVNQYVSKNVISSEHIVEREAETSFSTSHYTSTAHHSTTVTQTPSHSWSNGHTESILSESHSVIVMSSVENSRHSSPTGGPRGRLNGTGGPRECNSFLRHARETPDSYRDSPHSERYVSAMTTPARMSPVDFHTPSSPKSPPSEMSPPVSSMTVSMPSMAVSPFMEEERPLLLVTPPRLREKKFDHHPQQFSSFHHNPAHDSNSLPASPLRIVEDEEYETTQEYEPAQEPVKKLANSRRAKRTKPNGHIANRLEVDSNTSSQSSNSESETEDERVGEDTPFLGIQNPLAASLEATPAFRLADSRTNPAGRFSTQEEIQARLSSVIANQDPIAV
Assay [7] has as its system Neuregulin-1 EGF-like domain. Put plainly: small molecules binding NRG1 EGF domain – biochemical, small-molecule microarray, 635 nm fluorescence, primary screen (AID 1081).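 Note: binding of the protein to compounds printed on small-molecule microarray slides.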 To be noted: higher = more signal.
The nature of assay [8]: FRG1 expression reporter modulators in myotubes – cell-based, C2C12 myotubes, firefly/Renilla luciferase, luminescence, FRG1 inhibition for FSHD, primary screen (AID 1084). To be noted: FRG1 promoter luciferase, higher = more signal, called active from +8 up or from −8 down.
Assay [9] in a line: small molecules captured by biotinylated probe aFST – biochemical, small-molecule microarray, fluorescence 635/667, stem cell growth factor project, primary screen (AID 1086).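 Note: score merges 667 nm fluorescence with signal-to-noise of each printed compound spot.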 To be noted: higher = more signal.
Assay [10] is described as follows: binders of probe aHhip on microarray, primary screen, stem cell growth factor project, biochemical, small-molecule microarray, fluorescence 635/667 (AID 1087).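 Note: score merges spot fluorescence at 667nm with spot signal to noise ratio.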 To be noted: higher = more signal.
Assay [11] deals with PRMT1 (protein arginine N-methyltransferase 1). The experiment in a line: small molecules binding arginine methyltransferase PRMT1 – biochemical, small-molecule microarray, 635 nm fluorescence, primary screen (AID 1088).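 Note: binding of Prmt1 protein to compounds spotted on small-molecule microarray slides.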 To be noted: higher = more signal.
The nature of assay [12]: growth effects on S. cerevisiae YJM789 – YJM789 clinical isolate, OD600, 24 h, basal, primary screen (AID 1089).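 Note: growth of clinical yeast isolate S. cerevisiae YJM 789 seeded 1000 cells per well; test concentration not given here.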 To be noted: higher = more signal, called active from +8 up or from −8 down.
The nature of assay [13]: S. pombe growth modifiers, basal conditions – strain 972, OD600, 24 h, no modulator, primary screen (AID 1090).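 Note: basal condition with compound alone and no growth modifier present; test concentration not given here.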 To be noted: S. pombe 972 growth, higher = more signal, called active from +8 up or from −8 down.
A short description of assay [14]: budding yeast growth modifiers under rapamycin – strain BY4716, OD600, 96 h, primary screen (AID 1091). Note: test concentration not given here. To be noted: S. cerevisiae BY4716 + rapamycin, higher = more signal, called active from +8 up or from −8 down.
Assay [15] addresses Torsin-1A-interacting protein 2 (Homo sapiens) (UniProt Q8NFQ8). The experiment in a line: small molecules binding lysate-expressed LULL1 – cell lysate, human LULL1 lysate, 635/667 nm fluorescence, primary screen (AID 1092).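 Note: probe is lysate of COS7 cells overexpressing human LULL1; score merges per-feature 667 nm fluorescence with signal-to-noise.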 To be noted: small-molecule microarray, hLULL1 lysate binding, 635 nm fluorescence; higher = more signal.
Assay [16] can be described thus: optical density change of DRC41 E. coli – strain DRC41, OD650, 24 h, E. coli filamentation project, primary screen (AID 1093).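 Note: MC1000 strain lacking acrAB efflux and sulA so SOS filamentation is blocked; test concentration not given here.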 To be noted: E. coli DRC41 growth, higher = more signal, called active from +8 up or from −8 down.
Assay [17] can be described thus: probe aLefty2 binding to arrayed compounds – biochemical, biotinylated probe, 635/667 nm fluorescence, primary screen (AID 1094).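 Note: score merges spot fluorescence near 667 nm with spot signal-to-noise ratio.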 To be noted: small-molecule microarray, higher = more signal.
The test system of assay [18] is Noggin (protein binding on small-molecule microarray). The experiment in a line: small molecules binding Noggin protein – biochemical, 635/667 nm fluorescence, primary screen (AID 1095).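 Note: score merges 667 nm feature fluorescence with signal to noise over triplicate slides.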 To be noted: 635 nm fluorescence, higher = more signal.
For assay [19], the target named is Neurogenic locus notch homolog protein 3 (Homo sapiens) (UniProt Q9UM47). The experiment in a line: small molecules binding NOTCH3 protein – biochemical, 635/667 nm fluorescence, primary screen (AID 1096). To be noted: small-molecule microarray, 635 nm fluorescence, higher = more signal.
Assay [20] is described as follows: probe aEGFR binding to arrayed compounds – biochemical, biotinylated probe, 635/667 nm fluorescence, primary screen (AID 1097).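 Note: probe is a biotinylated anti-EGFR antibody binding compounds printed on slides; score combines fluorescence near 667 nm and signal to noise of each spot.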 To be noted: small-molecule microarray, higher = more signal.

The source made the active and inactive calls.

Chain of Torsin-1A-interacting protein 2 (Homo sapiens) (Q8NFQ8 whole entry, looked up): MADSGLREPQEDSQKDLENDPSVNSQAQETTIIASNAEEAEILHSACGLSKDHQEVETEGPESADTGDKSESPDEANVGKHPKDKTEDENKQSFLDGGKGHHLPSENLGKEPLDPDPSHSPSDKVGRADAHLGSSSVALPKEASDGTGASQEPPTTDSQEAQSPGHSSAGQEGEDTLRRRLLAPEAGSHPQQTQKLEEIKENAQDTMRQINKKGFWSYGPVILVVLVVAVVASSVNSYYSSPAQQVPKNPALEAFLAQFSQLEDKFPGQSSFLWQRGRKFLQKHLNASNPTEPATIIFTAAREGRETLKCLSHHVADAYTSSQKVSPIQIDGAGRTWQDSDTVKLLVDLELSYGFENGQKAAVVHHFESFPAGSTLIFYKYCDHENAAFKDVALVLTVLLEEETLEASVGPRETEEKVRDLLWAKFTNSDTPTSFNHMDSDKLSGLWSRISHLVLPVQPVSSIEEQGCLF

As for `C=CCOC(=O)[C@H]1[C@@H]2C(=O)O[C@@H](c3ccccc3)[C@@H](c3ccccc3)N2[C@@H](c2ccc(OCCOC(=O)[C@H]3C[C@H]4C(=O)N[C@@H](Cc5ccccc5)C(=O)N4[C@H]3c3cccc(OCCO)c3)cc2)[C@]12C(=O)Nc1ccc(I)cc12`, the composite z-score in assay [1] was -0.36; in assay [2] it was 0.876; in assay [3], 0.0422; in assay [4], 0.66; in assay [5], 0.118; in assay [6], 1.35. Moreover, the composite z-score in assay [7] was 1.21; in [9] it was 0.0086; in assay [10] it was 0.122; in assay [11] it was 1.54; in [15], 2.36; in assay [17] it was -0.185. The composite z-score is 1.91 in assay [18], 1.09 in assay [19] and -0.067 in assay [20]. Further, the z-score was 0.633 (inactive) in assay [8]; 0.731 (inactive) in assay [12]; 1 (inactive) in [13]; 4 (inactive) in assay [14]; -0.0451 (inactive) in assay [16].

Turning to `O=C1c2ccccc2[C@@]2(Cc3ccccc3N(C3CC3)C2=O)[C@H](c2ccc(CO)cc2)N1C1CCCCC1`, the composite z-score in assay [1] is -0.0266; in [2] it was -0.625; in [3] it was -0.0325; in assay [4], -0.015; in assay [5], -0.119; in assay [6], 0.123. Also, the composite z-score in [7] was -0.716; in assay [9] it was -0.0416; in assay [10] it was -0.0994; in [11], -0.767; in assay [15] it was 1.79; in assay [17], -0.17. Further, the composite z-score in assay [18] is -0.699; in assay [19], -0.938; in assay [20], -0.168. Besides, the z-score is 0.291 (inactive) in [8]; -0.451 (inactive) in assay [12]; 0.285 (inactive) in assay [13]; -0.728 (inactive) in assay [14]; -0.1 (inactive) in assay [16].

`COCCOC(=O)N1C(=O)[C@@]2(c3cc(C#CC4(O)CCCCCC4)ccc31)[C@H](C(N)=O)[C@H]1C(=O)O[C@H](c3ccccc3)[C@H](c3ccccc3)N1[C@@H]2c1ccc(O)cc1`: the composite z-score in [1] was -0.353; in assay [2] it was 0.516; in [3], -0.0494; in assay [4] it was 0.544; in assay [5] it was 0.618; in assay [6], 0.446. Besides, the composite z-score in assay [7] was 1.28; in assay [9], 0.33; in [10] it was 0.192; in assay [11], 1.55; in assay [15], 2.41; in assay [17] it was -0.0009. Besides, the composite z-score is 1.53 in [18], 1.12 in assay [19] and -0.0418 in [20]. Besides, the z-score in assay [8] was 0.116 (inactive); in assay [12], 0.121 (inactive); in assay [13], 0.182 (inactive); in assay [14], 0.523 (inactive); in assay [16], -0.426 (inactive).

Take `COc1cc(CO)cc(I)c1O[C@H]1C=C(C(=O)NCCO)C[C@@H](N(Cc2ccc(F)cc2)C(=O)C2CCCO2)[C@@H]1O` (stereo not given in full): the composite z-score in [1] is -0.625; in assay [2], 0.114; in [3], -0.057; in assay [4], 0.122; in assay [5], 0.159; in assay [6], -0.0002. For the same compound, the composite z-score in assay [7] is 0.547; in assay [9] it was 0.0494; in assay [10], 0.142; in assay [11], -0.516; in [15], -0.492; in assay [17], -0.116. Also, the figures for the composite z-score in [18], in assay [19] and in assay [20] were 0.0313, -0.331 and -0.158, respectively. The z-score in assay [8] was -0.851 (inactive); in assay [12], -0.558 (inactive); in assay [13] it was -0.389 (inactive); in assay [14] it was -0.188 (inactive); in assay [16] it was 3.2 (inactive).

As for `O=C1O[C@@H](c2ccccc2)[C@@H](c2ccccc2)N2[C@@H](c3ccc(O)cc3)[C@]3(C(=O)Nc4ccc(C#CCCO)cc43)[C@@H](C(=O)Nc3nc4ccccc4s3)[C@H]12`, the composite z-score was 0.0071 in assay [1]; 1.27 in [2]; -0.0721 in assay [3]; 0.987 in assay [4]; 0.37 in assay [5]; 1.45 in [6]. Moreover, the composite z-score is 1.19 in assay [7]; 0.158 in assay [9]; -0.236 in [10]; 1.55 in assay [11]; 2.81 in [15]; -0.119 in assay [17]. In addition, the values for the composite z-score in assay [18], in assay [19] and in assay [20] were 1.35, 0.851 and -0.0036, respectively. The z-score in [8] is 0.213 (inactive); in assay [12], 0.782 (inactive); in assay [13], 0.403 (inactive); in assay [14] it was 1.93 (inactive); in assay [16], 0.887 (inactive).
